# According to PubChem BioAssay (NCATS):
# “And” between values parts separate entries of the source, which are not always exact repeats. Equal entries are not always repeated. Records with an inconclusive call do not appear. Some structures have more than one record in an assay (separate samples or runs), and their calls can disagree. The source made the active and inactive calls. Unless noted, calls follow the shape of the dose curve; as a rule, active = well fitted curve in either direction with a large enough effect (not every such curve was filed as active); inconclusive = small, poorly fitted or top-dose-only effect, or another doubt; inactive = flat fitted curve, though single readings scatter.
# What was measured:
# [1] = AP1 Signaling Pathway (AID 357); conditions: ME-180 AP-1-bla reporter, EGF-induced, beta-lactamase ratio, 5 h;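 also: ME-180 reporter cells stimulated with EGF at its EC50 level; % is scaled to controls: 0 for no effect and ±100 for the full control effect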
# In short: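 Titration-series screen for positive or negative modulators of EC50 EGF-induced signaling in ME-180 cells carrying an AP-1-driven beta-lactamase reporter. After 5 hours at 37 degrees Celsius, CCF4 460nm/530nm emission ratio gave %Activity; AC50 values derived.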
# [2] = target: Cytochrome P450 1A2 (Homo sapiens) (UniProt P05177); test: p450-cyp1a2 (AID 410; calls by dose curve; also: potency is read from the fitted curve at half-maximal effect;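 as to activity change, negative = inhibition: -100% = full effect of reference inhibitor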); conditions: recombinant CYP1A2, luciferin-ME demethylation, luminescence; series mostly up to 57 µM
# Cytochrome P450 1A2 (Homo sapiens), sequence (P05177 whole entry, looked up): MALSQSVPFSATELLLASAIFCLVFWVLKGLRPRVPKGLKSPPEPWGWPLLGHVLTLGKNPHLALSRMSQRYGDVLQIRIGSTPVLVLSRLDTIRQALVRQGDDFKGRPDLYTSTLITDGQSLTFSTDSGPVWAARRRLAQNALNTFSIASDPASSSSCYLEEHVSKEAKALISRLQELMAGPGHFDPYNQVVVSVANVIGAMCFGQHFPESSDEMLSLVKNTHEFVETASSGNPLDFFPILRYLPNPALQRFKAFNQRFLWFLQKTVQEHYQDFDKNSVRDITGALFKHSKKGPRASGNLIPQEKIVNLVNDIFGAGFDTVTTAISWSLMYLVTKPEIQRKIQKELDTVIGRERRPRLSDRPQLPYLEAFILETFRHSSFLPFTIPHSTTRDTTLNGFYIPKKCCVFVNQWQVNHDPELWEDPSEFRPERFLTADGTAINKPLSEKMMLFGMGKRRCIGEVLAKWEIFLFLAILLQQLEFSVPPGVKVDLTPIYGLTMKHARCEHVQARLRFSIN
# In short: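 Inhibition was calculated relative to 57 uM furafylline (full inhibition). The reaction used human CYP1A2 at 20nM with Luciferin-ME at its Km, 100uM, driven by an NADPH-regenerating system for 60 min at room temperature.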
# [3] = NFAT Signaling Pathway (AID 444); conditions: Jurkat NFAT-bla M1, carbachol, beta-lactamase ratio, 5 h;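 also: carbachol stimulus at about its EC50 of 1 µM final; % is scaled to controls: 0 for no effect and ±100 for the full control effect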
# In short: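 Jurkat cells with NFAT-driven β-lactamase reporter and co-expressed M1 receptor, stimulated with carbachol (final 1 uM, ~EC50), compound titration, 5 h at 37 °C. CCF4 loaded 1 h at RT; 460/530 nm ratio gave %activity and AC50.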
# [4] = Stat Signaling Pathway (AID 446); conditions: ME-180 SIE beta-lactamase reporter, IL-6 stimulated, 5 h;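 also: ME-180 cervical cancer cells given 40 pM IL-6 alongside compound; SIE-controlled beta-lactamase reporter measured as 460/530 nm FRET emission ratio; % is scaled to controls: 0 for no effect and ±100 for the full control effect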
# In short: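 ME-180 cells carrying a SIE-driven beta-lactamase reporter are stimulated with 40 pM IL-6 for 5 h at 37C in the presence of compound. The 460/530 nm FRET substrate ratio is read after 2.5 h at RT. Data are normalised to 300 pM IL-6 and to 125 nM JAK inhibitor controls.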
# [5] = target: Mitogen-activated protein kinase 10 (Mus musculus) (UniProt Q61831); test: JNK3 AlphaScreen Assay (AID 530); conditions: JNK3 lysate, c-Jun phosphorylation; series mostly up to 57.1 µM;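 also: kinase came from lysate of stimulated human HepG2 cells; signal reports phosphorylation of biotinylated GST-cJun 1-79 at Ser73 with 10 µM ATP; % is scaled to controls: 0 for no effect and ±100 for the full control effect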
# In short: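 qHTS format: compounds tested as titrations against IL-1beta/TNF-alpha-activated HepG2 lysate JNK3 with biotin-GST-cJun substrate and 10 uM ATP at room temperature. Loss of anti-phospho-cJun AlphaScreen signal indicates inhibition.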
# [6] = target: 3',5'-cyclic-AMP phosphodiesterase 4B (Homo sapiens) (UniProt Q07343); test: qHTS Assay for Inhibitors of PDE-IV (AID 607; active = well fitted activation curve with a large enough effect in the main read-out, with a control signal flat, not every such curve was filed as active; also: % of control where 0% means no effect); conditions: HEK293 ACTOne CNG channel cells, membrane potential fluorescence; series mostly up to 22.9 µM
# 3',5'-cyclic-AMP phosphodiesterase 4B (Homo sapiens), sequence (Q07343 whole entry, looked up): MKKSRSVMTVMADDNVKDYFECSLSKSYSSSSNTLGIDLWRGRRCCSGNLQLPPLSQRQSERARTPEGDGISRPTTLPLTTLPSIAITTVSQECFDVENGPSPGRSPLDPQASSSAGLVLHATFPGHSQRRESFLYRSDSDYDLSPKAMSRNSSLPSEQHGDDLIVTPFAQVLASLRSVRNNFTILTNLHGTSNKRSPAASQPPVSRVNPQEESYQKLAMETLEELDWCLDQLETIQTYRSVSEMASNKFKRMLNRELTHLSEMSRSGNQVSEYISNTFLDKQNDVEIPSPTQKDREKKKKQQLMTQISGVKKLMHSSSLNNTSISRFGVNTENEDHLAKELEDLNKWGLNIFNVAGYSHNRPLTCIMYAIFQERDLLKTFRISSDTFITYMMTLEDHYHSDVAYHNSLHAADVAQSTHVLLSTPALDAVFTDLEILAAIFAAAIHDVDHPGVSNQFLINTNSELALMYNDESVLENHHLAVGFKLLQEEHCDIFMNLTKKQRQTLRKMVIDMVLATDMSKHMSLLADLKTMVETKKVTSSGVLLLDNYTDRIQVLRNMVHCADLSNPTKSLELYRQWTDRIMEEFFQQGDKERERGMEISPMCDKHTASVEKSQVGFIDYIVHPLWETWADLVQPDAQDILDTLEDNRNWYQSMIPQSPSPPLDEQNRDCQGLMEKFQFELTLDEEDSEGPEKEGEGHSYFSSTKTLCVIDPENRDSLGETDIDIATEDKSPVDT
# In short: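 HEK293 ACTOne cells with CNG channel (1000/well), endogenous PDE4; membrane potential dye, compounds up to 22.9 uM final. Fluorescence Ex 535/Em 590; RO 20-1724 (100 uM final) as reference.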
# [7] = target: Guanine nucleotide-binding protein G(i) subunit alpha-1 (Homo sapiens) (UniProt P63096); test: qHTS Assay for Inhibitors of RGS12 GoLoco Motif Activity (Green Fluorophore) (AID 879; active = well fitted curve in the direction sought with a large enough effect; an effect the other way counts as inactive or inconclusive;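 also: 0% = labeled peptide with Gαi1 and full inhibition = labeled peptide alone without protein; negative values mean loss of peptide binding seen as reduced polarization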); conditions: Galphai1/FITC-RGS12 GoLoco peptide, fluorescence polarization; series mostly up to 57.1 µM
# Guanine nucleotide-binding protein G(i) subunit alpha-1 (Homo sapiens), sequence (P63096 whole entry, looked up): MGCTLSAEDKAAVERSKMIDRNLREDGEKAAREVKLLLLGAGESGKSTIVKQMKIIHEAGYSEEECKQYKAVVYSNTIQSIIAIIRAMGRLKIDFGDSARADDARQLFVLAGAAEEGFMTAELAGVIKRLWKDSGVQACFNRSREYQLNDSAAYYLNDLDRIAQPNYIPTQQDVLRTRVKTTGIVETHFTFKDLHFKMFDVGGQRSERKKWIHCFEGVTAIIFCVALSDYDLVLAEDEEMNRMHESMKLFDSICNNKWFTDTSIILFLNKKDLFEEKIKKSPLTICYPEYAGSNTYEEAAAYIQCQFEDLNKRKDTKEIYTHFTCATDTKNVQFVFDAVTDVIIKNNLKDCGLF
# In short: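 Fluorescence polarization assay: 50 nM Gαi1 with 10 nM FITC-labeled RGS12 GoLoco peptide in 10 mM Tris pH 7.5, 150 mM NaCl, 0.1 mM GDP, 0.05% NP40, 10 min at room temperature with compound.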
# [8] = target: Cytochrome P450 3A4 (Homo sapiens) (UniProt P08684); test: qHTS Assay for Activators of Cytochrome P450 3A4 (AID 885; active = well fitted curve in the direction sought with a large enough effect; an effect the other way counts as inactive or inconclusive; also: nearly all actives have a fitted effect of over 65% in size); conditions: recombinant CYP3A4, Luciferin-PPXE luminescence, 60 min; series mostly up to 57.1 µM
# Cytochrome P450 3A4 (Homo sapiens), sequence (P08684 whole entry, looked up): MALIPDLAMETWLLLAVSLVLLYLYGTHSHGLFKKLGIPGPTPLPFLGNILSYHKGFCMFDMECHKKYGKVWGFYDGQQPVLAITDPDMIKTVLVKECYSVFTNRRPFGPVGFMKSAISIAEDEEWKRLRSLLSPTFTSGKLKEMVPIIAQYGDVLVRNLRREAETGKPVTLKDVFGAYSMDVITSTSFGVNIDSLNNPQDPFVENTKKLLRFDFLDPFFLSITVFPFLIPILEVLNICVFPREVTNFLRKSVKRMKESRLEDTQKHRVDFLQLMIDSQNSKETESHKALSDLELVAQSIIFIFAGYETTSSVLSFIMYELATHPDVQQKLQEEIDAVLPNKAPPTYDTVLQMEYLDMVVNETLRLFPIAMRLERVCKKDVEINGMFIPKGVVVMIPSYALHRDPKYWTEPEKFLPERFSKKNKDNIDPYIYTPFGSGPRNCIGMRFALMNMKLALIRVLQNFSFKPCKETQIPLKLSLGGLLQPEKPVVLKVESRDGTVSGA
# In short: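 Human CYP3A4 (20 nM) with Luciferin-PPXE at 25 uM (its KM) in 200 mM KPO4; 10 min compound preincubation, then NADPH regeneration and 60 min reaction at RT. Luciferin read by luminescence; normalized to 57 uM ketoconazole full inhibition.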
# [9] = target: Pyruvate kinase (Leishmania mexicana) (UniProt Q27686); test: qHTS Validation Assay for Inhibitors of Leishmania Mexicana Pyruvate Kinase (AID 945; active = well fitted curve in the direction sought with a large enough effect; an effect the other way counts as inactive or inconclusive;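 also: 0% = DMSO only neutral control wells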); conditions: purified L. mexicana pyruvate kinase, enzyme activity, E451W mutant enzyme; series mostly up to 57.5 µM
# Pyruvate kinase (Leishmania mexicana), sequence (Q27686 2-499 E452W): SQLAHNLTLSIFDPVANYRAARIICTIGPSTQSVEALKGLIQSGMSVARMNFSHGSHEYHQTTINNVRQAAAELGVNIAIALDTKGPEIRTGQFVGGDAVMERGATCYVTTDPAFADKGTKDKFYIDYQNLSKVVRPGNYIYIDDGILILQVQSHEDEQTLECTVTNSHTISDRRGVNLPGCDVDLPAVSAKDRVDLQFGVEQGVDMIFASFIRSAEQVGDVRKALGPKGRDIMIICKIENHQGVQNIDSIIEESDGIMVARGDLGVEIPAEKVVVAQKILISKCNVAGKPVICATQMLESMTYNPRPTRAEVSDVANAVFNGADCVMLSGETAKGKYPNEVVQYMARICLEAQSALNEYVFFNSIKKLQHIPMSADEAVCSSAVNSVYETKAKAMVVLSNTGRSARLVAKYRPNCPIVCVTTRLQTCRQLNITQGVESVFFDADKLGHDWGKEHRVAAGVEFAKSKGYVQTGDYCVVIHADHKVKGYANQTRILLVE
# In short: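 Compounds are tested as eight-point concentration series. Reactions contain 0.2 nM LmPYK E451W, 0.5 mM PEP, 0.1 mM ADP, 7 mM MgCl2 and 50 mM KCl at pH 7.2, run 1 h at room temperature, then read by PKLight luminescence.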
# [10] = target: Alpha-galactosidase A (Homo sapiens) (UniProt P06280); test: Counterscreen for Glucocerebrosidase Inhibitors: qHTS Assay for Human alpha-Galactosidase at pH 4.5 (AID 992; active = well fitted curve in the direction sought with a large enough effect; an effect the other way counts as inactive or inconclusive; also: 0% is about no effect); conditions: purified enzyme, fluorogenic substrate; series mostly up to 76.9 µM
# Alpha-galactosidase A (Homo sapiens), sequence (P06280 whole entry, looked up): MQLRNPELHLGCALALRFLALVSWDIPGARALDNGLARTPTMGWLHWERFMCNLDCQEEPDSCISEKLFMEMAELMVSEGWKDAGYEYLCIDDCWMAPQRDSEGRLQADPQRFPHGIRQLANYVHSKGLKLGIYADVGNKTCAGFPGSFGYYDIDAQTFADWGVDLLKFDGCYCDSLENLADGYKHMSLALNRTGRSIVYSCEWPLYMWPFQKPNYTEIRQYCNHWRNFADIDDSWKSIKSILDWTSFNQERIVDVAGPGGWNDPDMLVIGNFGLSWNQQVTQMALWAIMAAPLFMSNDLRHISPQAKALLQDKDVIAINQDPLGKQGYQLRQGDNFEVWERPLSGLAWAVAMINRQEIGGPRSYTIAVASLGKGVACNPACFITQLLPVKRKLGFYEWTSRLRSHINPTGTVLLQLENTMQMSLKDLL
# In short: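 Human enzyme (2 nM) with 80 uM 4-methylumbelliferyl alpha-D-galactopyranoside in 50 mM citric acid, 0.005% Tween-20, pH 4.5, 20 min at room temperature. Compounds 0.7 nM–77 uM; fluorescence Ex 365/Em 440 after pH 10 stop; AC50 from Hill fits.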
# [11] = target: alpha-glucosidase (Oryza sativa, rice) (UniProt Q653V4); test: Counterscreen for Glucocerebrosidase Inhibitors: qHTS Assay for Rice alpha-Glucosidase at pH 5.0 (AID 997; active = well fitted curve in the direction sought with a large enough effect; an effect the other way counts as inactive or inconclusive;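 also: 0% = full activity with enzyme and -100% = basal without enzyme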); conditions: rice alpha-glucosidase enzyme activity; series mostly up to 76.9 µM
# In short: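 Rice alpha-glucosidase (4 nM final) with 400 uM 4-methylumbelliferyl-alpha-D-glucopyranoside in citrate buffer pH 5.0, 20 min at room temperature, stopped at pH 10; fluorescence 365/440 nm, compounds 0.7 nM–77 uM, AC50 from Hill fits.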
# [12] = qHTS Assay for Lipid Storage Modulators (AID 1519; calls by dose curve); conditions: Drosophila S3 cells, BODIPY lipid droplet/cell ratio, laser cytometry, cells loaded with oleic acid; for activity change, negative = inhibition: at 25.7 µM (top of the series)
# In short: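 Cells seeded at 5,000 per well were treated with compounds over a concentration series and loaded with oleic acid (400 uM, as added). Lipid droplet fluorescence (488 nm excitation, 500-530 nm channel) was read by laser-scanning cytometry and normalized to 20 uM Triacsin C.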
# [13] = target: Ubiquitin carboxyl-terminal hydrolase 1 (Homo sapiens) (UniProt O94782); test: Inhibitors of USP1/UAF1: Pilot qHTS (AID 504865; active = well fitted curve in the direction sought with a large enough effect; an effect the other way counts as inactive or inconclusive;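 also: rhodamine fluorescence freed from ubiquitin-rhodamine substrate followed over time; top concentration of the series differs between compounds; % is scaled to controls: 0 for no effect and ±100 for the full control effect; nearly all actives have a fitted effect of over 35% in size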); conditions: purified USP1/UAF1, Ub-rhodamine cleavage fluorescence; series mostly up to 54.9 µM
# Ubiquitin carboxyl-terminal hydrolase 1 (Homo sapiens), sequence (O94782 whole entry, looked up): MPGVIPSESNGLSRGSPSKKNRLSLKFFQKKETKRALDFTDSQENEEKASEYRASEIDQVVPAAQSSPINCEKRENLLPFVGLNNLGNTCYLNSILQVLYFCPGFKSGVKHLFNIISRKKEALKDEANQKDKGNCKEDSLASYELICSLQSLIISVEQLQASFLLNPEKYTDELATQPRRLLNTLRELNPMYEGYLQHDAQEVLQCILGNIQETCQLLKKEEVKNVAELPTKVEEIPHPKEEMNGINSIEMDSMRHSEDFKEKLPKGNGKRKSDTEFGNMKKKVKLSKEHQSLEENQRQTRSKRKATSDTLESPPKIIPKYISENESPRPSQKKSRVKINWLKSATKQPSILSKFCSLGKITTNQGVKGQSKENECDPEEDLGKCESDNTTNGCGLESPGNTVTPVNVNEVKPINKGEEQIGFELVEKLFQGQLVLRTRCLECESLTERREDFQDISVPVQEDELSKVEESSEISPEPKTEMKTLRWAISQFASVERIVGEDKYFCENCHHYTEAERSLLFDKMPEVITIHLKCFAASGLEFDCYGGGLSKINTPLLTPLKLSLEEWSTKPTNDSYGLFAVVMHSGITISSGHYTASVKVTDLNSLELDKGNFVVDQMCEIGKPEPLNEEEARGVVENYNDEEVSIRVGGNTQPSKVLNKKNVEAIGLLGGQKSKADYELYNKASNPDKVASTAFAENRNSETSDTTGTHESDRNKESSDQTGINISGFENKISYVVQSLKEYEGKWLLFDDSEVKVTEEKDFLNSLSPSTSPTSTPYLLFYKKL
# In short: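 USP1/UAF1 complex at 1 nM preincubated 15 min at room temperature with compound, then Ub-Rho substrate added at 150 nM final. Fluorescence (480/540 nm) read kinetically in 50 mM HEPES pH 7.8, 0.5 mM EDTA, 1 mM TCEP, 0.1 mg/ml BSA, 0.01% Tween-20.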
# [14] = target: Glucocorticoid receptor (Homo sapiens) (UniProt P04150); test: GR-GFP Redistribution (AID 450;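 active = compounds whose dose series gives a full or clear partial fitted curve of increased nuclear translocation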; also: potency is read from the fitted curve at half-maximal effect); conditions: U2OS GR-GFP nuclear translocation, laser cytometry, 2 h
# Glucocorticoid receptor (Homo sapiens), sequence (P04150 whole entry, looked up, the tested form may be a part): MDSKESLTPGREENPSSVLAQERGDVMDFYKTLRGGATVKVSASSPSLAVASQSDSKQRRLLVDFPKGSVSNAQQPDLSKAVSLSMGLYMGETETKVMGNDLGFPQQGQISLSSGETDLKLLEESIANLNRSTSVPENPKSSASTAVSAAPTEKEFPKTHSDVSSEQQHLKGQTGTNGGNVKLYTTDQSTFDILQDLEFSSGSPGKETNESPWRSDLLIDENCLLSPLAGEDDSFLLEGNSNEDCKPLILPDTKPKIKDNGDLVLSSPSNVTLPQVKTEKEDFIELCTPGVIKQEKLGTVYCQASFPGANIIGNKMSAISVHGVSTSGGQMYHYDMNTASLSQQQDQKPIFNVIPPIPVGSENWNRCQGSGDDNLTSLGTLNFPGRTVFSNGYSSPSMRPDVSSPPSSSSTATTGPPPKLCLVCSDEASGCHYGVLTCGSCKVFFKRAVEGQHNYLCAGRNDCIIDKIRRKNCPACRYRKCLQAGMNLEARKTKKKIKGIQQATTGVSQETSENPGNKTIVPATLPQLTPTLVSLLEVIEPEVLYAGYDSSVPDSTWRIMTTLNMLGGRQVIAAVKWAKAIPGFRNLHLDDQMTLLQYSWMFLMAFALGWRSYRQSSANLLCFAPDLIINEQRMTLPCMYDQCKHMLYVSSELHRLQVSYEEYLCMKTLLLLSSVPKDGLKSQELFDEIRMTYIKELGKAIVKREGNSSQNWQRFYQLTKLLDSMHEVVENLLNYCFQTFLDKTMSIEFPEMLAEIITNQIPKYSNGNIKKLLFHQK
# [15] = target: Glucocorticoid receptor (Homo sapiens) (UniProt P04150); test: GR-EFC Redistribution (AID 451; calls by dose curve; also: potency is read from the fitted curve at half-maximal effect); conditions: CHO-K1 GR-EFC translocation, beta-gal luminescence, 2 h
# In short: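 CHO-K1 cells expressing nuclear EA and GR-ED fragments of b-gal; compounds titrated up to 46 uM final, 2 h at 37 C. GR nuclear translocation read as complemented b-gal luminescence after 1 h RT detection.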
# [16] = qHTS profiling for inhibitors of Plasmodium falciparum proliferation (AID 504749; active = well fitted curve in the direction sought with a large enough effect; an effect the other way counts as inactive or inconclusive; also: potency is read from the fitted curve at half-maximal effect;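 as to activity, negative = inhibition: 0% = DMSO vehicle and full inhibition = artemisinin control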; as to all read-outs here: nearly all actives have a fitted effect of over 60% in size); conditions: P. falciparum in erythrocytes, SYBR Green DNA, 72 h; for activity, negative = inhibition: at 12.8 µM (top of the series)
# In short: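 Readout was DNA-dye fluorescence from lysed cultures, ex 485/em 535 nm. Parasitized red cells had grown 72 h with compound; data scaled between 0.29 uM artemisinin and DMSO wells and corrected using vehicle-only plates.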
# [17] = measured here: cell count channel max response
# [18] = measured here: lipid channel max response
compound,measurement,setting,value
CN1C(=O)CC[C@@H]1c1cccnc1,"activity change, negative = inhibition",[1]; at 17.2 µM (top of the series),10.4% (inactive)
same,"activity change, negative = inhibition",[1]; at 38 µM (top of the series),-5.74% (inactive)
same,Potency,[2],inactive
same,"activity change, negative = inhibition",[3]; at 17.2 µM (top of the series),1.15% (inactive)
same,"activity change, negative = inhibition",[3]; at 38 µM (top of the series),1.74% (inactive)
same,"activity, negative = inhibition",[4]; at 17.2 µM (top of the series),-1.06% (inactive)
same,"activity, negative = inhibition",[4]; at 38 µM (top of the series),17.2% (inactive)
same,Potency,[5],inactive
same,Potency,[6],inactive
same,Potency,[7],inactive
same,Potency,[8],inactive
same,outcome,[9],inactive
same,outcome,[10],inactive
same,outcome,[11],inactive
same,"activity change, negative = inhibition",[12],0.0072% (inactive)
same,max response,[12]; [17],5.39%
same,max response,[12]; [18],2.29%
same,Potency,[13],inactive
c1ccc([C@@H]2CN3CCSC3=N2)cc1,"activity change, negative = inhibition",[1]; at 17.2 µM (top of the series),0.374% (inactive)
same,"activity change, negative = inhibition",[1]; at 38 µM (top of the series),8.49% (inactive) and 7.24% (inactive)
same,Potency,[2],31.6 µM (active) and inactive and 10 µM (active)
same,"activity change, negative = inhibition",[3]; at 17.2 µM (top of the series),-19.6% (inactive)
same,"activity change, negative = inhibition",[3]; at 38 µM (top of the series),-1.25% (inactive) and -14% (inactive)
same,"activity, negative = inhibition",[4]; at 17.2 µM (top of the series),-3.45% (inactive)
same,"activity, negative = inhibition",[4]; at 38 µM (top of the series),11.8% (inactive)
same,Potency,[14],> 46 µM (inactive) and > 20.6 µM (inactive)
same,Potency,[15],> 46 µM (inactive) and > 20.6 µM (inactive)
same,Potency,[5],inactive
same,Potency,[6],inactive
same,Potency,[7],inactive
same,outcome,[9],inactive
same,outcome,[10],inactive
same,outcome,[11],inactive
same,"activity change, negative = inhibition",[12],-1.37% (inactive)
same,max response,[12]; [17],3.69%
same,max response,[12]; [18],-1.44%
same,Potency,[13],inactive
NC(=O)c1cc[n+](CC2=C(C(=O)O)N3C(=O)[C@@H](NC(=O)[C@H](c4ccccc4)S(=O)(=O)[O-])[C@@H]3SC2)cc1,"activity change, negative = inhibition",[1]; at 17.2 µM (top of the series),2.93% (inactive)
same,"activity change, negative = inhibition",[1]; at 38 µM (top of the series),-7.21% (inactive)
same,Potency,[2],inactive
same,"activity change, negative = inhibition",[3]; at 17.2 µM (top of the series),5.18% (inactive)
same,"activity change, negative = inhibition",[3]; at 38 µM (top of the series),3.09% (inactive)
same,"activity, negative = inhibition",[4]; at 17.2 µM (top of the series),0.394% (inactive)
same,"activity, negative = inhibition",[4]; at 38 µM (top of the series),0.148% (inactive)
same,Potency,[5],inactive
same,Potency,[6],inactive
same,Potency,[7],inactive
same,outcome,[9],inactive
same,outcome,[10],inactive
same,outcome,[11],inactive
same,"activity change, negative = inhibition",[12],-1.52% (inactive)
same,max response,[12]; [17],-10.2%
same,max response,[12]; [18],-11.3%
same,Potency,[16]; parasite line A,3.55 µM (active)
same,Potency,[16]; parasite line B,3.55 µM (active)
O=C(c1ccccc1)c1ccc2n1CC[C@H]2C(=O)O,"activity change, negative = inhibition",[1]; at 17.2 µM (top of the series),-5.93% (inactive)
same,"activity change, negative = inhibition",[1]; at 38 µM (top of the series),-1.3% (inactive)
same,Potency,[2],15.8 µM (active)
same,"activity change, negative = inhibition",[3]; at 17.2 µM (top of the series),-13.5% (inactive)
same,"activity change, negative = inhibition",[3]; at 38 µM (top of the series),-0.138% (inactive)
same,"activity, negative = inhibition",[4]; at 17.2 µM (top of the series),0.0746% (inactive)
same,"activity, negative = inhibition",[4]; at 38 µM (top of the series),5.51% (inactive)
same,Potency,[5],inactive
same,Potency,[6],inactive
same,Potency,[7],inactive
same,outcome,[9],inactive
same,outcome,[10],inactive
same,outcome,[11],inactive
same,"activity change, negative = inhibition",[12],1.19% (inactive)
same,max response,[12]; [17],-5.21%
same,max response,[12]; [18],-1.68%
same,Potency,[13],inactive
same,"activity, negative = inhibition",[16]; parasite line A,1.36% (inactive)
same,"activity, negative = inhibition",[16]; parasite line B,2.01% (inactive)
